# Assay outcomes (PubChem)
# DAX1 inh-1: DAX1 (NR0B1) inhibitors on StAR promoter, primary screen, cell-based, luminescence, SF-1 (NR5A1), full-length DAX-1; HEK293T StAR-luciferase reporter, SF-1/DAX-1 repression relief; inhibition, % at 6.8 µM; 370,000 compounds, 1.1% hits; AID 652010, 2013;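 active = inhibition above the mean over all tested compounds plus 3 SD, cut at about 3.6% in these data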;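 note: 0% = DAX-1 cells with DMSO and 100% = cells lacking DAX-1 with DMSO; higher inhibition means more luminescence from relief of DAX-1 repression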
# GAA850 FXN act: FXN promoter activators, primary screen, cell-based, luciferase luminescence, HEK293 lucGAA850. HEK293 lucGAA850 FXN promoter luciferase reporter, 24 h; percent of 10 µM SAHA response. activation, % at 6 µM. 360,000 compounds, 0.56% hits;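 active = activation above the average of all compounds screened plus 3 SD, cutoff fixed separately per campaign, cut at about 7.5% in these data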;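 note: 0% = DMSO wells and 100% = 10 µM SAHA wells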
# hgDAF12 agonist: H. glycines DAF-12 receptor agonists, primary screen, cell-based, luminescence, HEK293, GAL4 fusion, UAS-luciferase | HEK293 GAL4-hgDAF12 UAS-luciferase reporter, agonist luminescence; normalized to butyrate control | activation, % at 6.8 µM | 370,000 compounds, 1.8% hits;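 active = activation above a cutoff set at the mean of all screened compounds plus 3 SD, cut at about 10% in these data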;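 note: 0% = DMSO wells and 100% = sodium butyrate wells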
# ssDAF12 agonist: S. stercoralis DAF-12 nuclear receptor activators, primary screen, cell-based, luminescence, HEK293, GRIP1 co-expression, lit1-tk-luc | Nuclear hormone receptor DAF-12 (Strongyloides stercoralis) | HEK293 ssDAF-12/GRIP1 lit1-tk-luc reporter; % of 3 µM dafachronic acid response | activation, % at 6.8 µM | 370,000 compounds, 1% hits;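 active = activation above the mean over all tested compounds plus 3 SD, cut at about 0.9% in these data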;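 note: 0% = DMSO-only wells and 100% = 3 µM delta7-dafachronic acid wells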
# hcDAF12 agonist: H. contortus DAF-12 nuclear receptor activators, primary screen, cell-based, luminescence, HEK293, lit1-tk-luc reporter | 370,000 compounds, 1.4% hits | AID 652067, 2013 | activation, % at 6.8 µM | HEK293 hcDAF-12 lit1-tk-luc reporter; 0% DMSO, 100% Δ7-dafachronic acid;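 active = activation above the mean of all tested compounds plus 3 SD, cut at about 5.5% in these data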;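 note: 100% = response to 3 µM Δ7-dafachronic acid high control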
# DAX1 inh-2: DAX1 (NR0B1) inhibitors, primary screen, cell-based, HEK293, Gal4-DAX1, luciferase luminescence | 340,000 compounds, 0.99% hits | inhibition, % at 6.75 µM | HEK293 Gal4-DAX1 luciferase reporter;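 active = inhibition above the mean over all tested compounds plus 3 SD, cut at about 4.2% in these data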;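 note: 0% = DAX1-transfected cells with DMSO and 100% = empty-vector control cells with DMSO; inhibition shows as a rise in luminescence from relieved DAX1 repression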
# DAX1 inh confirm: DAX1 (NR0B1) inhibitors relieving SF-1 repression, confirmation, cell-based, luminescence, HEK293T, full-length DAX-1, SF-1 activated StAR promoter; shares compounds with DAX1 inh-1; HEK293T StAR-promoter luciferase reporter, SF-1/DAX-1 repression; inhibition, % at 6.8 µM; 2,400 compounds, 87% hits;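 active = inhibition above the average of every tested compound plus 3 SD, cut at about 3.8% in these data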;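 note: 0% = DAX-1 cells with DMSO and 100% = no DAX-1 control cells with DMSO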
# Target sequence (P51843 whole entry, looked up): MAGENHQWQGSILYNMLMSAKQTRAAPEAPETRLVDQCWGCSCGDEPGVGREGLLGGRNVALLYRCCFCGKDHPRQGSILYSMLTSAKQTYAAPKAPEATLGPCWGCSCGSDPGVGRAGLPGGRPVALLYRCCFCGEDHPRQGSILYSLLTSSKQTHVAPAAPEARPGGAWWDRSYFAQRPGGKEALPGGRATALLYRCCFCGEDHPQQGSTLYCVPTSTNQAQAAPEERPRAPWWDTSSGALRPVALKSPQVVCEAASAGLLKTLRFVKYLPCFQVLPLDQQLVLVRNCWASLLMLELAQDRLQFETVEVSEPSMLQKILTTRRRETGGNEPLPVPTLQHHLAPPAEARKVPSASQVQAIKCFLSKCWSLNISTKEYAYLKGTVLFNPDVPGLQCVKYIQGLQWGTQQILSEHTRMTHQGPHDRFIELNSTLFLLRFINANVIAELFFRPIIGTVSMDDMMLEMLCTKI
# SF1 mutant ctr: StAR reporter signal changes without DAX1, counter-screen for DAX1 inhibitor project, cell-based, luminescence, AF-2 mutant SF-1, transactivation; shares compounds with DAX1 inh-1; HEK293 StAR-luciferase, SF-1 AF2 mutant; inhibition, % at 6.8 µM; 2,400 compounds, 78% hits; AID 652136, 2013;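 active = inhibition above the mean of all tested compounds plus 3 SD, cut at about 3% in these data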;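 note: 0% = DAX-1 transfected cells with DMSO and 100% = cells without DAX-1 with DMSO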
# LXRb hcDAF ctr: LXR agonists, Gal4 luciferase reporter, confirmation, counter-screen for hcDAF-12 agonist project, cell-based, luminescence, HEK293, H. contortus campaign. shares compounds with hcDAF12 agonist. AID 743027, 2013. 3,400 tested, under 10 active. activation, % at 6.8 µM. HEK293 Gal4-LXR tk-luc reporter, 24 h; normalized: DMSO 0%, positive control 100%;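 active = mean percent activation of the reporter above a cutoff set as the average over tested compounds plus their standard deviation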
# hcDAF12 conf: H. contortus DAF-12 receptor agonists, confirmation, cell-based, luminescence, HEK293, lit1-tk-luc, triplicate; activation, % at 6.8 µM; shares compounds with hcDAF12 agonist; 3,400 compounds, 61% hits; HEK293 hcDAF-12 lit1-tk-luc reporter; % of Δ7-dafachronic acid response;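 active = mean activation across triplicate tests above the threshold derived from the earlier primary screen, cut at about 5.5% in these data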;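 note: 0% = DMSO only wells and 100% = 3 µM Δ7-dafachronic acid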
# * = called active by the depositor; nt = not tested or not shown. Rows were chosen to be rich in hits. Some 4.5% of all compounds tested hit in one or more screens of this group.
SMILES,DAX1 inh-1,GAA850 FXN act,hgDAF12 agonist,ssDAF12 agonist,hcDAF12 agonist,DAX1 inh-2,DAX1 inh confirm,SF1 mutant ctr,LXRb hcDAF ctr,hcDAF12 conf
c1ccc(Nc2nc(-c3cccs3)cs2)nc1,4.6*,4,12*,2.6*,15*,1,13*,5.1*,2,19*
CCCCN=C(N)NC(=O)c1ccccc1,1,nt,3,-1,-1,nt,nt,nt,nt,nt
CCCCc1c(-c2ccccc2OC)ncn1Cc1cccc(F)c1F,0,nt,0,0,0,nt,nt,nt,nt,nt
O=C(/C=C\Nc1cccc(F)c1)c1ccc2c(c1)OCO2,4.7*,-8,12*,0,9.0*,-3,6.8*,-1,1,7.2*
CN1OC[C@@H]2CN3C(=Nc4cc(C(F)(F)F)cc(C(F)(F)F)c4)Sc4ccccc4[C@@H]3C[C@@H]21,-1,nt,-3,-1,-1,nt,nt,nt,nt,nt
COc1cccc(CNC(=O)[C@@H]2CCCN2C(=O)[C@@H]2CCCN2)c1,1,nt,0,-1,-1,nt,nt,nt,nt,nt
CC(C)(C)NC(=O)[C@@H](c1cccnc1)N(C(=O)c1ccco1)c1ccc(C(C)(C)C)cc1,nt,nt,3,-1,-2,nt,nt,nt,nt,nt
C[C@H]1[C@@H](C(=O)N2CCCC2)Cc2nc3ccccc3nc2C[C@@H]1c1ccccc1,1,nt,3,-1,4,nt,nt,nt,nt,nt
O=C(/C=C/Nc1ccccc1C(F)(F)F)c1ccco1,4.9*,6,19*,1.1*,10*,1,13*,8.3*,1,9.1*
Cc1ccc(C(=O)Nc2nccs2)cc1,6.6*,5,12*,2.4*,12*,2,10.0*,6.4*,1,14*
Clc1ccc(-c2cn3c(n2)-c2ccccc2C3)cc1Cl,5.9*,4,20*,2.0*,17*,2,9.2*,6.4*,2,15*
Cc1csc(SCc2nnc(-c3ccc(Cl)cc3)o2)n1,2,4,9,0,2,3,nt,nt,nt,nt
CN(C)c1ccc(/C=N\NC(=O)c2cccc(S(=O)(=O)N(C)C)c2)cc1,-1,nt,4,-2,0,nt,nt,nt,nt,nt
O=c1c2c(nc3cc(-c4ccc(F)cc4)[nH]n13)CCCC2,5.4*,0,10,1,6.9*,-1,11*,3.4*,1,5
COc1cc(-c2noc(C)c2C(=O)NCc2ccc3c(c2)OCO3)cc(OC)c1OC,0,-1,0,-2,0,2,nt,nt,nt,nt
c1ccc2c(c1)Cn1nnnc1-2,nt,2,nt,nt,nt,1,nt,nt,nt,nt
CCc1ccc(-c2cc(C(=O)Nn3cnnc3)c3ccccc3n2)cc1,6.0*,-3,6,1,11*,-5,11*,4.2*,1,11*
Fc1ccc(-c2cnn3c(-c4cccs4)ccnc23)cc1,7.2*,7,33*,3.9*,32*,4.9*,18*,11*,2,23*
O=C(COC(=O)c1cccc(S(=O)(=O)N2CCCCC2)c1)NCc1ccccc1,1,3,1,-1,0,0,nt,nt,nt,nt
CCCCOCCCNC(=O)C[C@H]1C(=O)N(Cc2ccc(OC)cc2)C2=CCCC[C@@]21C(=O)OCC,-1,nt,3,-2,-1,nt,nt,nt,nt,nt
Cc1ccc(C(=O)CC(=O)COc2ccc(Cl)cc2C)cc1,0,3,-1,-1,-1,0,nt,nt,nt,nt
CCC(CC)c1nnc(NC(=O)c2ccc3ccccc3n2)s1,4.6*,3,10,2.1*,11*,2,10*,6.8*,1,11*
Brc1csc(/C=N/Nc2nc3ccccc3s2)c1,5.9*,4,20*,2.4*,13*,4,15*,11*,2,9.1*
CCn1c(O)c(N=NC(=O)Cn2ccc(C(F)(F)F)n2)c2ccccc21,-1,1,3,-2,-1,1,nt,nt,nt,nt
CN1C2=N[C@@H](c3ccc4ccccc4c3)CC(=O)N2/C(=C\c2ccccc2)[C@H]1c1ccccc1,nt,nt,1,-2,-2,nt,nt,nt,nt,nt
SMILES,DAX1 inh-1,GAA850 FXN act,hgDAF12 agonist,ssDAF12 agonist,hcDAF12 agonist,DAX1 inh-2,DAX1 inh confirm,SF1 mutant ctr,LXRb hcDAF ctr,hcDAF12 conf
NC(=O)c1ccsc1NC(=O)c1ccc2c(c1)CCCC2,6.8*,3,19*,2.5*,14*,0,12*,7.8*,2,21*
Nc1ccccc1C=C1Cc2ccccc2C1=O,7.7*,5,22*,3.2*,13*,3,17*,7.4*,1,11*
C=CCN1[C@@H](CC(C)C)COc2cc(N3CCSCC3)ccc2S1(=O)=O,-1,nt,-2,-1,3,nt,nt,nt,nt,nt
CC(C)(C)OC(=O)NC1CCN(c2nc(-c3ccc(Br)cc3)cs2)CC1,nt,nt,-2,-2,-4,nt,nt,nt,nt,nt
COc1ccc(Cl)c2c1[nH]c1nc(SCc3ccccn3)nnc12,11*,5,15*,1.6*,8.6*,2,10*,3,1,6.1*
Cc1nc2ccc(C(=O)N3CCN(C(=O)OCc4ccccc4)CC3)cc2n1C1CCCC1,-1,nt,-2,-1,-4,nt,nt,nt,nt,nt
CC1CCN(C(=O)c2cc3c(ccc4ccccc43)o2)CC1,19*,2,12*,0,9.1*,-1,10*,4.3*,2,6.5*
